HPGD block: inhibitors of human 15-hydroxyprostaglandin dehydrogenase (HPGD) | P15428 | purified HPGD, NADH fluorescence kinetic, PGE2 substrate | Potency, µM, inactives show at the top dose activity change, negative = inhibition, usual class: inhibitors | 4.3% of 150,000 active | AID 894; further: potency means the concentration at half of the fitted maximal effect
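20 nM HPGD preincubated 15 min at room temperature with compound in 50 mM Tris-HCl pH 8, 0.01% Tween 20. Started with 1 mM NAD+ and 30 uM prostaglandin E2; NADH fluorescence (360/450 nm) read 5 times over 30-s intervals, last minus first.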
PNC inhibitor: blocks assembly of the perinucleolar compartment | PC3M PTB-GFP, PNC prevalence imaging, 16 h; stronger effect = lower value | 3.1% of 140,000 active | activity change (PNC), negative = inhibition, % at 10 µM | AID 2417;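 active means readout at or below -70, meaning at least 70% loss of cells showing the perinucleolar compartment, a nuclear body marking cancer cells; inconclusive means readout between -30 and a set limit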;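 further: plate controls were DMSO wells for no effect and camptothecin positive control wells for full effect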
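PC3M cells stably expressing PTB-GFP, 750–1000 cells/well, treated 16 h at 37 °C with compound (23 nl of library stock), in duplicate. After paraformaldehyde fixation and Hoechst stain, imaged at 20x; PNC prevalence scored by image analysis.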
ALDH1A1 inh: inhibitors of human aldehyde dehydrogenase 1A1 | Purified ALDH1A1, NADH fluorescence, propionaldehyde substrate | Potency, µM (highest dose often 75.3 µM), without a hit: at the highest dose activity, negative = inhibition, most hits filed as inhibitors | 7.3% of 220,000 active | AID 1030;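 further: potency means the concentration at half of the fitted maximal effect; plate controls were no enzyme wells and a reference inhibitor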
Target sequence (P00352 whole entry, looked up): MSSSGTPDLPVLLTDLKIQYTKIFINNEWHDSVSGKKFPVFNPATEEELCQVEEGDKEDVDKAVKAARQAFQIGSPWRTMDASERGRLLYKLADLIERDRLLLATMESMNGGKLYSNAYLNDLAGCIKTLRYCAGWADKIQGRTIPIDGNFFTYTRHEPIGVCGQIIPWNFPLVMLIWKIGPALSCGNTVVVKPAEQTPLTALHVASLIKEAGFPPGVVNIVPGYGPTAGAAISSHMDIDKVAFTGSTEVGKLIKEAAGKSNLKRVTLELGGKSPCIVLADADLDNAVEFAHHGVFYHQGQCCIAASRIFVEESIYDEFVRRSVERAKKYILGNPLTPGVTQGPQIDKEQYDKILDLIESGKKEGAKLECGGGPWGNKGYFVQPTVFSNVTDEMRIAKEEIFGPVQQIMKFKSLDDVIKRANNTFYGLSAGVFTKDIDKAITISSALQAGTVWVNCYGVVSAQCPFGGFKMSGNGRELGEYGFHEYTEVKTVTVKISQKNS
Starred values were filed as active, the others as inactive; ? = inconclusive; / = no result given; ! = repeats disagree; [ ] = another dose, or the depositor's remark. Compounds with a hit are over-represented: about 11% of the library has one in this group of screens. Unless noted, the call rests on the fitted dose curve; in most records, active means well fitted inhibition curve with a large enough effect (not every such curve was filed as active); inconclusive means small, poorly fitted or top-dose-only effect, or another doubt; inactive means no such curve, though single readings can be large or run the other way. Unless noted, on the % scale 0 is the no-effect control and ±100 the full control effect.

SMILES	HPGD block	PNC inhibitor	ALDH1A1 inh
C/C(=N/O)c1ccc2c(c1)OCCOCCOc1cc(/C(C)=N/O)ccc1OCCOCCO2	-8.2%	-19.1	9.4%
CC1(C)CC(=O)C=C(Nc2ccccn2)C1	-23.4%	?	8.91µM*
Cc1ccc(C(=O)NNC(=S)NC(=O)COc2ccccc2)cc1	-14.8%	?	17.8µM*
O=C(NC1CCCCCCC1)c1ccc2c(c1)OCO2	15.8µM*	-7.1	-1.0%
Cc1cc(C)c(S(=O)(=O)NC(C)C)c(C)c1-n1cnnn1	/	/	2.0%
O=C(CSc1nnc(-c2ccccc2)c(-c2ccccc2)n1)NCc1ccco1	-23.6%	-15.8	-7.9%
CCOc1ccc(NC(=O)C2CC(C)=C(C)CC2C(=O)O)cc1 (centres undefined)	-7.7%	-23.2	2.0%
CC1(NC(=O)NCc2ccccc2)CCS(=O)(=O)C1 (centres undefined)	/	/	2.5%
CC(=O)NC(Cc1c[nH]c2ccccc12)C(=O)Nc1ccc2c(c1)OCO2 (centres undefined)	-5.9%	25.4	10.6%
COc1ccc(-c2nc(-c3ccccc3)c(Nc3ccc4ccccc4c3)o2)cc1	-7.7%	/	?
Cc1cc(-c2nc(C)c(C(=O)NNS(=O)(=O)c3cccc(C(F)(F)F)c3)s2)no1	/	/	-12.8%
COc1cc(NC(=S)Nc2cccc(Cl)c2Cl)c(OC)cc1Cl	/	-5.6	-5.4%
CCc1ccc(C2CC(=O)NC(SCC(=O)OC(C)C)=C2C#N)cc1 (centres undefined)	-7.2%	?	-10.7%
O=C(Nc1cccc(F)c1)c1ccccc1-c1ccccc1	/	-103.2*	-11.3%
C=CCn1c(COc2ccc(Cl)cc2)nnc1SCC(=O)Nc1ccc(S(N)(=O)=O)cc1	-9.7%	-113.8*	1.8%
COc1ccc(OC)c(C(c2nnnn2CCC(C)C)N2CCN(C(=O)c3ccco3)CC2)c1 (centres undefined)	-13.3%	7.9	6.4%
COCCNC(=O)c1cc2sccc2n1C	/	/	7.5%
CC1CCC(NC(=O)CCNC(=O)c2ccccc2)CC1 (centres undefined)	/	/	7.6%
CC(C)NC(=O)N1CCC2(CC1)CCN(C(=O)c1ccco1)CC2	-0.2%	/	?
Cc1cc(NC(=O)CSc2nncc(=O)n2N)no1	/	/	7.6%
COc1ccc(/C=C(\NC(=O)c2ccccc2Cl)C(=O)NCCCC(=O)O)cc1	/	/	-0.4%
CCOc1ccc(C(=O)NC(=S)Nc2ccccc2OC)cc1[N+](=O)[O-]	-9.2%	-17.1	8.91µM*
CC(=O)c1cc(C#N)c(SCC(=O)O)nc1C	-5.5%	?	0.5%
N#CCSc1nnc(COc2cccc3ccccc23)n1-c1cccc(Cl)c1	-5.0%	-80.1*	-7.3%
Cc1c(C(=O)N2CCN(C)CC2)oc2c1C(=O)CC(C)(C)C2	-11.0%	-23.2	22.4µM*
SMILES	HPGD block	PNC inhibitor	ALDH1A1 inh
COC(=O)CSc1nc(NC#N)nc(NC(C)C)n1	-4.1%	67.4	6.0%
CC[C@H](C)C(=O)O[C@@H]1C[C@H](C)C=C2C=C[C@H](C)[C@@H](CC[C@H]3C[C@@H](O)CC(=O)O3)[C@H]21	-5.1%	/	-5.8%[20.9 µM]
CCCCNc1nc2ccccc2nc1Cl	/	/	-3.1%
Cn1cccc1C(=O)N1CCC2(CCCN(c3ccc(-c4ccccc4)cc3)C2)CC1	-15.2%	/	?
Cc1nc(SCC(=O)Nc2c(C)n(C)n(-c3ccccc3)c2=O)n[nH]1	-14.9%	?	14.1µM*
O=C(Nc1ccsc1C(=O)NC1CCCCC1)c1ccc(F)cc1	-18.5%	-29.5	?
CC(=O)Nc1ccc(S(=O)(=O)N2CCSC2C(=O)O)cc1 (centres undefined)	-14.1%	0.6	17.8µM*
O=C(CCCCCN1C(=O)C2C3C=CC(C3)C2C1=O)Nc1nccs1 (centres undefined)	-7.9%	10.6	?
O=C(CSC1=NCCS1)NC(c1ccccc1)c1ccccc1	-5.7%	-19.1	-2.8%
Cc1coc(=N)n1CC(=O)c1ccc(Cl)cc1	/	/	-15.2%
COC(=O)c1sc(NC(=O)CC(C)C)c(C(=O)OC)c1C	-21.5%	26.9	?
NC(=O)c1sc(=S)n(-c2ccc(Br)cc2)c1N	-29.1%	4.4	0.0%
CCC1(C)CC(CCN(Cc2ccco2)C(C)=O)(c2ccccc2)CCO1 (centres undefined)	/	/	2.3%
S=C(c1ccc(N2CCOCC2)cc1)N1CCOCC1	7.94µM*	-3.4	2.24µM*
COc1cc(OC)nc(-n2ncc(Br)c(Br)c2=O)n1	-0.9%	?	10µM*
CC(C)[C@@H](CC(=O)N[C@@H]1CCNC[C@H]1C(=O)N[C@H](CC(=O)N[C@@H](CCC(=O)O)CC(=O)O)Cc1c[nH]c2ccccc12)NC(=O)C[C@H](Cc1ccccc1)NC(=O)[C@@H]1CCCC[C@H]1N	-10.0%	/	7.8%

From PubChem
